Measurements reported in the supplement of paper PMC6555819.

Test system: RXRa homodimer (NR concentration 180 nM)
Experiment: PBM binding z-score (relative to random genomic background probes); higher = stronger binding; sequences stand for … in GC…GCGATTGACAGCGTAGAATGAAGG
In short: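 Custom Agilent 4×180K protein-binding microarrays carried double-stranded probes. Their 34-nt variable regions held direct-repeat seeds, single-nucleotide variants, half-site ablations and random human genomic background sequences. Arrays were incubated 1 h with ligand-free nuclear receptor dimers in PBS pH 7.4, 2% milk, 0.02% Triton X-100, 1 mM DTT, 0.2 mg/mL BSA and 0.4 mg/ml salmon testes DNA. Antibodies against each partner (one per run) detected binding, and scanned fluorescence was regression-normalized. Binding z-scores use random background probes as reference.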

Sequence | PBM binding z-score
CAAGCTAGGTCAAGAGGTCAAAGTCCGCTTCCCG | 8.24
TTACCAAGGTGAAAGGTCGTTGAGGCACGCCTTG | 6.39
CCTGCTAGGTCTATGGTCAGCTAAAGCAGCTCGC | -0.345
AGTCATAGTTCACTAGGTAACGTAAGATTCAGCT | 1.6
ACTAGTTGGTAAGCTGAGGTCACACACAATTCGG | 3.57
GCTGCTAGGTCAGGTTGGTCGGCTAACGGGTACG | 0.882
CCTACTGGGCCAAGGTCTTTGATCAGTCAAAGCA | -0.568
ATATGAAGGTTATCGGGTCATTCAGTTTGCGCAT | 4.02
GCTGCTAGGTCAGGTTGGTCTGCTAACGGGTACG | 1.04
CTCGAAAGGTCGGTTGAGGTGAGTAAACGGATAA | 2.46
CGTCGGAGGACAGAAGGTCAGAGCTGTCCGCTTT | 1.83
AGTCAAAGTTCACGAGGTAACGTAAGATTCAGCT | 6.24
ATATGTAGCTTAAGGGTCATTCAGGTTGGTTCGC | 4.27
CCGACTGGGCCATTCAGAGGTCATTGATCATATG | 3.85
ATCTCTAGGTAAAGTTCAGCGAAAGATCGATAGA | 1.9
CGTCCAAGGTCAGCAGGTCACTGAAAGCGACGTG | 6.51
TAGCCTAGGTCAGATCGGGGCAGTATACGCTATA | 1.6
CGTCCAAGGTCAACAGGTCAGTGAAAGCGACGTG | 6.49
CGTCAAAGTTCAACTAAGTTAACGTAAAGCACGC | 5.2
TCTAGGAGGACACGAAGGTCAGAGCTTTCCAGAG | 2.01

Sequence | PBM binding z-score
AGTCAAAGTTCACGACGAGGTAACGTAAAGCACG | 5.95
CAAACTAGGTCACGAAAGGTCAACGTCGAATGAC | 8.35
AGTCAAATTTCACTAGGTAACGTAAGATTCAGCT | -0.206
CGAACTAGGTCAGAACAGGACAGTTAAGGATGAT | 1.3
GATACAGAGTCAGCTAGAGGCCAGAGTATGGAAA | -0.0704
CCCCGGAGGACAGAAGGTCAGAGCTGTCCGCTTT | 1.78
AGTCCAAGTTCACTAGGTAACGTAAGATTCAGCT | 1.74
CGTCAAAGCTCAACTAAGGTAACGTAAAGCACGC | -0.0326
TTACGAAGGTGAAAGGTCGTTGATGCACGCCTTG | 5.5
CATACAGGGTCCGCTAGGCCAGAGTAGGGACGGC | -0.247
CCTACTGGGCCATTCAGAGGTCATTGATCATATG | 3.55
ATCGAATGGTCGAAGGTGAGTATACCCACCCGAA | 0.585
TAGCCTAGGACATGCGGGCCAGTATAGTGTCGGC | -0.25
GCTGCTAGGTCAGGATGGTCAGCTAACGGGTACG | 1.18
CCTCGGAGGACAGAAGGTCAGATCTGTCCGCTTT | 2.01
ATCTCTAGGTAAAGTTCATTGAAAGATCGATAGA | 2.49
CAGCCTAGGTGAGGGCCAGTATAGGAGGAACGTT | -0.128
GCTGCTAGGTCAGGTTGGTCAACTAACGGGTACG | 1.17
CGTCGGAGGACAACAGGAGGTCAGAGCTGCCAGA | 2.26
